Where a structure was tested more than once in an assay, its records may differ in their call. Active and inactive are the calls of the source. How the source made its calls: active means hit-call score of the fitted dose curve at least 0.9, where 1 is the maximum; inactive means score below 0.9.

This assay is described as follows: ATG_ISRE_CIS: Attagene CIS-FACTORIAL HepG2 Assay for human Interferon Regulatory Factor 1 (IRF1) binding to an Interferon-Stimulated Response Element (ISRE) (AID 2282948). The following applies: HepG2 ISRE cis-reporter (Attagene), mRNA transcription readout; actives raise or lower the signal. As to the method: ATG_CIS is a cell-based, multiplexed-readout assay that uses HepG2, a human liver cell line, with measurements taken at 24 hours after chemical dosing in a 24-well plate.ATG_ISRE_CIS is one of 52 assay component(s) measured or calculated from the ATG_CIS assay. It is designed to make measurements of mRNA induction, a form of inducible reporter, as detected with fluorescence intensity signals by Reverse transcription polymerase chain reaction (RT-PCR) and Capillary electrophoresis technology.Data from the assay component ATG_ISRE_CIS was analyzed into 1 assay endpoint. This assay endpoint, ATG_ISRE_CIS, was analyzed with bidirectional fitting relative to DMSO as the negative control and baseline of activity. Using a type of inducible reporter, measures of mRNA for gain or loss-of-signal activity can be used to understand the reporter gene at the transcription factor-level as they relate to the gene IRF1. Furthermore, this assay endpoint can be referred to as a primary readout, because this assay has produced multiple assay endpoints where this one serves a reporter gene function. To generalize the intended target to other relatable targets, this assay endpoint is annotated to the dna binding intended target family, where the subfamily is interferon regulatory factors.
Human liver HepG2 cells are transiently transfected with multiple reporter transcription units (MRTUs) in 6-well plates using FuGene 6 reagent (Roche; 3 ml FuGene/1 mg DNA). The MRTU constructs are regulated by a cis-regulating element (promoter). […] A major difference between the CIS and TRANS system is that in CIS activities of endogenous TFs are measured, whereas the TRANS assay evaluates changes in activities of exogenous, chimeric NR-Gal4 proteins. […] At the end of 24 hour incubation, total RNA was isolated using TriZol reagent (Invitrogen). The isolated RNA is then reverse-transcribed using oligo(dT) primer and Mo-MLV reverse transcriptase (Invitrogen) with DNAse I (Ambion) treatment for 30 min. The one-tenth of the produced cDNA was amplified by PCR using Taq DNA polymerase (Invitrogen) and two reporter sequence-specific primers. The PCR products were fluorescently labeled by primer extension with 6-arboxyfluorescein (6-FAM) 5'-labeled reporter sequence-specific primer (2 min at 95 C, 20 s at 68 C and 10 min at 72 C) and these products were digested with 5U of HpaI (New England Biolabs) for 2h at 37 C. The fragments were purified using Qiaquick PCR columns (Qiagen), analyzed on an ABI 3130xL genetic analyzer (Applied Biosystems) with peak positions identified by using a set of X-rhodamine (ROX)-labeled MapMarker1000 molecular weight standards (BioVentures). The raw capillary electrophoresis data was processed using Attagraph software (Attagene).
Consider `CSC1=N[C@@](C)(c2ccccc2)C(=O)N1Nc1ccccc1`, for which the molecule was classed as inactive. For `CCOC(=O)CC(SP(=O)(OC)OC)C(=O)OCC` (stereo not given), the molecule was classed as inactive. In the case of `CSc1nnc(C(C)(C)C)c(=O)n1N`, the outcome was inactive. As for `COP(=O)(OC)OC(Br)C(Cl)(Cl)Br` (stereo not given), the molecule was classed as inactive. `CNC(=O)Oc1cccc2c1OC(C)(C)O2`: the outcome was inactive. The same measure, in the same setting: with `CCOP(=O)(NC(C)C)Oc1ccc(SC)c(C)c1` (stereo not given) the entry was “inactive”; with `CNC(=O)ON=C(C)SC`, “inactive”.

The AC50 is the midpoint of the concentration-response curve, whichever way the signal moves. With `CCCCSP(=O)(SCCCC)SCCCC`, the AC50 is 58.6 µM (active).

As for `CC1(C(=O)Nc2ccc(O)c(Cl)c2Cl)CCCCC1`, the molecule was classed as inactive. Take `CCOP(=S)(OCC)Oc1ccc2c(C)c(Cl)c(=O)oc2c1`: the call was inactive. Turning to `CCC(CC)Nc1c([N+](=O)[O-])cc(C)c(C)c1[N+](=O)[O-]`, the AC50 was 50 µM (active).

Regarding `CC(Oc1cccc(Cl)c1)C(=O)O` (stereo not given), the call was inactive.

`CCOP(=S)(OCC)Oc1ccc([N+](=O)[O-])cc1`: the result was inactive.

In the case of `CON=C(C(=O)OC)c1ccccc1CON=C(C)c1cccc(C(F)(F)F)c1`, the AC50 is 12.6 µM (active). Take `CCOP(=S)(Oc1cnc(C(C)(C)C)nc1)OC(C)C` (stereo not given): the molecule was classed as inactive. Same read-out and setting: with `CNC(=O)ON=C(SC)C(=O)N(C)C` the entry was “inactive”. Same read-out and setting: the entry for `C[Si](Cn1cncn1)(c1ccc(F)cc1)c1ccc(F)cc1` is “inactive”. With `C#CCC1=C(C)C(OC(=O)C2C(C=C(C)C)C2(C)C)CC1=O` (stereo not given), the AC50 was 71.2 µM (active). As to `CN(C)[C@@H]1C(=O)C(C(N)=O)=C(O)[C@@]2(O)C(=O)C3=C(O)c4c(O)cccc4[C@@](C)(O)[C@H]3[C@H](O)[C@@H]12`, the molecule was called inactive. Consider `Nc1nc(N)nc(NC2CC2)n1`, for which the molecule was called inactive. On to `C[N+]1(C)CCCCC1`, for which the molecule was called inactive. Still for that read-out and setting: with `COc1cc(OC)nc(Sc2cccc(Cl)c2C(=O)O)n1` the entry was “inactive”; with `CC[C@H](C)[C@H]1O[C@]2(C=C[C@@H]1C)C[C@@H]1C[C@@H](C/C=C(\C)[C@@H](O[C@H]3C[C@H](OC)[C@@H](O[C@H]4C[C@H](OC)[C@@H](NC)[C@H](C)O4)[C@H](C)O3)[C@@H](C)/C=C/C=C3\CO[C@@H]4[C@H](O)C(C)=C[C@@H](C(=O)O1)[C@]34O)O2`, “inactive”; with `CCOP(=S)(OCC)SCCSCC`, “inactive”. The same measure, in the same setting: the entry for `CC(C)N(C(=O)SCC(Cl)=C(Cl)Cl)C(C)C` is “inactive”; for `CC(=NC#N)N(C)Cc1ccc(Cl)nc1` it is “inactive”; for `CCOP(=S)(OCC)Oc1cc(C)nc(C(C)C)n1` it is “inactive”. The same measure, in the same setting: the entry for `Nc1c(Cl)cc([N+](=O)[O-])cc1Cl` is “inactive”.

With `CCCCOC(=O)[C@@H](C)Oc1ccc(Oc2ccc(C#N)cc2F)cc1`, the result was inactive.

For `CNc1cnn(-c2cccc(C(F)(F)F)c2)c(=O)c1Cl`, the outcome was inactive.

With `C=C(C)[C@H]1Cc2c(ccc3c2O[C@@H]2COc4cc(OC)c(OC)cc4[C@@H]2C3=O)O1`, the outcome was inactive.

In the case of `CCOP(=O)(OCC)Oc1cc(C)nc(C(C)C)n1`, the outcome was inactive. As to `O=[N+]([O-])c1cc(C(F)(F)F)c(Cl)c([N+](=O)[O-])c1Nc1ncc(C(F)(F)F)cc1Cl`, the AC50 is 16.6 µM (active) and the molecule was called inactive. As to `CCNc1nc(Cl)nc(NC(C)(C)C#N)n1`, the molecule was called inactive. On the same count and under the same terms, with `CCc1cnc(C2=NC(C)(C(C)C)C(=O)N2)c(C(=O)O)c1` (stereo not given) the entry was “inactive”; with `CCCOc1nn(C(=O)NS(=O)(=O)c2ccccc2C(=O)OC)c(=O)n1C`, “inactive”.

On to `CCc1cccc(C)c1N(C(=O)CCl)C(C)COC` (stereo not given), for which the result was inactive. For the molecule `CCOP(=S)(OCC)OC(Cl)C(Cl)(Cl)Cl` (stereo not given), the molecule was classed as inactive. With `CN(C)C(=O)Nc1cccc(C(F)(F)F)c1`, the result was inactive.
